Test results: PubChem BioAssay (NCATS)
Results filed as inconclusive are left out. Calls of active or inactive are those of the source. Calls follow the shape of the dose curve; as a rule, active = well fitted cell-killing curve with a large enough effect; inconclusive = small, poorly fitted or top-dose-only effect, or effect the other way; inactive = flat fitted curve, though single readings scatter.

What was measured:
Assay in all cases: Primary qHTS to identify gynecologic anti-cancer compounds using libraries of approved drugs and bioactive compounds (AID 1345084); also: nearly all actives have a fitted effect of over 55% in size
[1] = test system: C33A; settings: Gynecologic cancer cell panel viability, ATPlite luminescence, 48 h; series mostly up to 57.5 µM
In short: (§1)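 Cells, 1,000 per well, were allowed to settle for 16 h at 37 C before compound addition. Five concentrations were tested for 48 h, and viability was read by ATPlite luminescence after 15 min at room temperature.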

[2] = test system: CAOV3; settings: Gynecologic cancer cell panel viability, ATPlite luminescence, 48 h; series mostly up to 57.5 µM
In short: as §1

[3] = test system: CASKI; settings: Gynecologic cancer cell panel viability, ATPlite luminescence, 48 h; series mostly up to 57.5 µM
In short: as §1

[4] = test system: Es-2; settings: Gynecologic cancer cell panel viability, ATPlite luminescence, 48 h; series mostly up to 57.5 µM
In short: as §1

[5] = test system: HeLa; settings: Gynecologic cancer cell panel viability, ATPlite luminescence, 48 h; series mostly up to 57.5 µM
In short: as §1

[6] = test system: Hek293T; settings: Gynecologic cancer cell panel viability, ATPlite luminescence, 48 h, control line for the selectivity index; series mostly up to 57.5 µM
In short: as §1

[7] = test system: OV90; settings: Gynecologic cancer cell panel viability, ATPlite luminescence, 48 h; series mostly up to 57.5 µM
In short: as §1

[8] = test system: JEG-3; settings: Gynecologic cancer cell panel viability, ATPlite luminescence, 48 h; series mostly up to 57.5 µM
In short: as §1
% is scaled to controls: 0 for no effect and ±100 for the full control effect; potency is read from the fitted curve at half-maximal effect.

CCCSP(=O)(OCC)SCCC
inactive: Potency [1] | Potency [2] | Potency [3] | Potency [4] | Potency [5] | Potency [6] | Potency [7]

COC1CC(OC2CCC3(C=O)C(CCC4C3CCC3(C)C(C5=CC(=O)OC5)CCC43O)C2)OC(C)C1OC1OC(CO)C(O)C(O)C1O (centres undefined)
active: Potency [1] 158 nM | Potency [2] 631 nM | Potency [3] 1120 nM | Potency [4] 355 nM | Potency [5] 282 nM | Potency [6] 398 nM | Potency [7] 891 nM

COc1cc(C)[nH]c(=O)c1CNC(=O)c1c(C)n([C@H](C)C2CCOCC2)c2ccccc12
inactive: Potency [1] | Potency [3] | Potency [4] | Potency [5] | Potency [6] | Potency [8] | Potency [7]

CC(=O)OC12C(O)C(C)C3(O)C4C=C(C)C(=O)C4CC(CO)=CC3C1C2(C)C (centres undefined)
inactive: Potency [1] | Potency [2] | Potency [3] | Potency [4] | Potency [5] | Potency [6] | Potency [8] | Potency [7]

C=C(CO)C(=O)O[C@H]1C/C(C)=C/CC/C(CO)=C/[C@H]2OC(=O)C(=C)[C@H]12
inactive: Potency [1] | Potency [3] | Potency [4] | Potency [5] | Potency [6] | Potency [8] | Potency [7]

CCCCCCn1c(=O)c(C(=O)Nc2ccc(C(=O)OCCC)cc2)c(O)c2ccccc21
inactive: activity change, negative = cytotoxicity [1] -0.0211% [at 11.6 µM] | activity change, negative = cytotoxicity [2] 20.9% [at 11.6 µM] | activity change, negative = cytotoxicity [3] 4.2% [at 11.6 µM] | activity change, negative = cytotoxicity [4] 9.25% [at 11.6 µM] | activity change, negative = cytotoxicity [5] 18.5% [at 11.6 µM] | activity change, negative = cytotoxicity [6] 10.5% [at 11.6 µM] | activity change, negative = cytotoxicity [8] -0.73% [at 11.6 µM] | activity change, negative = cytotoxicity [7] 9.17% [at 11.6 µM]

C=CC(C)(C)c1[nH]c2cccc3c2c1C[C@@H]1[C@@H]3[C@@H](OC(C)=O)[C@H](C)CN1C
inactive: Potency [1] | Potency [3] | Potency [4] | Potency [5] | Potency [6] | Potency [8] | Potency [7]

C[C@@]12C[C@@H](c3ccoc3)OC(=O)C1CC[C@]1(C)[C@H]2[C@H]2C=C[C@]1(O)C(=O)O2 (some centres undefined)
inactive: Potency [1] | Potency [2] | Potency [3] | Potency [4] | Potency [5] | Potency [6] | Potency [8] | Potency [7]

CCc1c(C(=O)C(N)=O)c2c(OCC(=O)OC)cccc2n1Cc1ccccc1
inactive: Potency [1] | Potency [2] | Potency [3] | Potency [4] | Potency [5] | Potency [6] | Potency [8] | Potency [7]

COc1cc(CCNCc2ccccc2O)c(OC)cc1C#N
inactive: Potency [1] | Potency [2] | Potency [3] | Potency [4] | Potency [5] | Potency [6] | Potency [8] | Potency [7]

CCOc1ccccc1-n1c(C(C)N2CCN(C(=O)COc3ccc(Cl)cc3)CC2)nc2ccccc2c1=O (centres undefined)
inactive: Potency [1] | Potency [2] | Potency [3] | Potency [5] | Potency [7]
active: Potency [4] 3980 nM

COC1=CC(=O)O[C@@H](CCc2ccccc2)C1
inactive: Potency [1] | Potency [2] | Potency [3] | Potency [4] | Potency [5] | Potency [6] | Potency [8] | Potency [7]

CN[C@H]1[C@H](O)[C@H](O[C@@H]2[C@@H](O)[C@H](O[C@H]3O[C@H]([C@H](C)O)[C@@H](O)[C@H](O)[C@H]3N)[C@@H](N)C[C@H]2N)OC[C@@]1(C)O
inactive: Potency [1] | Potency [2] | Potency [3] | Potency [4] | Potency [5] | Potency [6] | Potency [8] | Potency [7]

CC(C)(C)c1cc(C(C)(C)C)c2c(c1)C(O)(C(F)(F)F)C(=O)O2 (centres undefined)
inactive: Potency [1] | Potency [2] | Potency [3] | Potency [4] | Potency [5] | Potency [6] | Potency [8] | Potency [7]

COC(=O)[C@@]12C(=O)C(C)C(=O)[C@]1(C)C(C)=C[C@H]1[C@]3(C=O)CC[C@H](OC(C)=O)C(C)(C)[C@H]3CC[C@@]12C (some centres undefined)
inactive: Potency [1] | Potency [2] | Potency [3] | Potency [4] | Potency [5] | Potency [6] | Potency [8] | Potency [7]

C/C=C(\C)C(=O)O[C@H]1[C@H](OC(C)=O)[C@]2(CO)[C@H](O)[C@H](O)[C@]3(C)C(=CCC4[C@@]5(C)CC[C@H](O[C@@H]6O[C@H](C(=O)O)[C@@H](O)[C@H](O[C@@H]7OC[C@H](O)[C@H](O[C@@H]8OC[C@H](O)[C@H](O)[C@H]8O)[C@H]7O)[C@H]6O[C@@H]6O[C@H](CO)[C@@H](O)[C@H](O)[C@H]6O)C(C)(C)C5CC[C@]43C)[C@@H]2CC1(C)C (some centres undefined)
inactive: activity change, negative = cytotoxicity [1] 0.756% [at 6.55 µM] | activity change, negative = cytotoxicity [3] 13.6% [at 6.55 µM] | activity change, negative = cytotoxicity [4] -0.471% [at 6.55 µM] | activity change, negative = cytotoxicity [5] 10.9% [at 6.55 µM] | activity change, negative = cytotoxicity [6] -2.46% [at 6.55 µM] | activity change, negative = cytotoxicity [8] -2.67% [at 6.55 µM] | activity change, negative = cytotoxicity [7] -10.1% [at 6.55 µM]

COCC1OC(=O)c2coc3c2C1(C)C1=C(C3=O)C2CCC(=O)C2(C)CC1O (centres undefined)
inactive: Potency [1] | Potency [3] | Potency [4] | Potency [5] | Potency [6] | Potency [8] | Potency [7]

COc1c(C(C)C)cc2c(c1O)[C@@]1(C(=O)O)CCCC(C)(C)C1CC2 (some centres undefined)
inactive: Potency [1] | Potency [3] | Potency [4] | Potency [5] | Potency [6] | Potency [8] | Potency [7]

CC1C/C=C/C(O)C(O)CC/C=C/c2cc(O)cc(O)c2C(=O)O1 (centres undefined)
inactive: Potency [1] | Potency [2] | Potency [3] | Potency [4] | Potency [5] | Potency [6] | Potency [8] | Potency [7]

C[C@]12CC[C@H]3[C@@H]([C@H](O)CC4=CC(=O)CC[C@@]43C)[C@@H]1CC[C@@H]2O
inactive: Potency [1] | Potency [2] | Potency [3] | Potency [4] | Potency [5] | Potency [6] | Potency [8] | Potency [7]

O=C(O)c1ccnc2cc(C(OCCN3CCCCC3)c3ccccc3Cl)[nH]c12 (centres undefined)
inactive: Potency [1] | Potency [2] | Potency [3] | Potency [4] | Potency [5] | Potency [6] | Potency [8] | Potency [7]

CC(=O)OC1CC(O)C(C)(C)C2CC(OC(C)=O)C3(C)C(CCC4(C)C(c5ccoc5)C(=O)C5OC543)C12C (centres undefined)
inactive: Potency [1] | Potency [3] | Potency [4] | Potency [5] | Potency [6] | Potency [8] | Potency [7]

C=C[C@H]1CN2CC[C@H]1C[C@@H]2[C@@H](O)c1ccnc2ccccc12
inactive: Potency [1] | Potency [2] | Potency [3] | Potency [4] | Potency [5] | Potency [6] | Potency [8] | Potency [7]

C=CC(C)(O)CC/C=C(\C)C(=O)O[C@H]1[C@H](O)[C@@H](CO)O[C@@H](OC(=O)[C@]23CCC(C)(C)CC2C2=CCC4[C@@]5(C)CC[C@H](O[C@@H]6O[C@H](CO[C@@H]7OC[C@H](O)[C@H](O)[C@H]7O[C@@H]7OC[C@@H](O)[C@H](O)[C@H]7O)[C@@H](O)[C@H](O)[C@H]6O)C(C)(C)C5CC[C@@]4(C)[C@]2(C)CC3)[C@@H]1OC1OC(C)C(O[C@@H]2OC[C@@H](O)[C@H](O[C@@H]3OC[C@@H](O)[C@H](O)[C@H]3O)[C@H]2O)C(O)C1O (some centres undefined)
inactive: activity change, negative = cytotoxicity [1] 2.58% [at 6.55 µM] | activity change, negative = cytotoxicity [3] -11.5% [at 6.55 µM] | activity change, negative = cytotoxicity [4] 0.692% [at 6.55 µM] | activity change, negative = cytotoxicity [5] 7.46% [at 6.55 µM] | activity change, negative = cytotoxicity [6] 2.18% [at 6.55 µM] | activity change, negative = cytotoxicity [8] -17.2% [at 6.55 µM] | activity change, negative = cytotoxicity [7] -3.63% [at 6.55 µM]

C[C@]12CC[C@@H](O)C[C@H]1CC[C@@H]1[C@@H]2CC[C@]2(C)C(=O)CC[C@@H]12
inactive: Potency [1] | Potency [2] | Potency [3] | Potency [4] | Potency [5] | Potency [6] | Potency [8] | Potency [7]

CCN1CC2(COC)C3[C@@H](OC)C4C1C3(C1C[C@]3(O)[C@H](OC(=O)c5ccccc5)C1[C@]4(OC(C)=O)[C@@H](O)[C@@H]3OC)[C@H](OC)C[C@H]2O (some centres undefined)
inactive: Potency [1] | Potency [3] | Potency [4] | Potency [5] | Potency [6] | Potency [8] | Potency [7]

CN1CCC[C@@H]1Cc1c[nH]c2ccc(Nc3ncccc3[N+](=O)[O-])cc12
inactive: Potency [1] | Potency [2] | Potency [3] | Potency [4] | Potency [5] | Potency [8] | Potency [7]

COC1CC(O[C@H]2CC[C@]3(C=O)C4CC[C@]5(C)[C@@H](C6=CC(=O)OC6)CC[C@]5(O)[C@@H]4CC[C@]3(O)C2)OC(C)C1O[C@@H]1O[C@H](CO)[C@@H](O)[C@H](O)[C@H]1O (some centres undefined)
active: Potency [1] 141 nM | Potency [2] 501 nM | Potency [4] 355 nM | Potency [5] 355 nM | Potency [6] 501 nM

CN(C(=O)Cc1ccccc1)C(CN1CCCC1)c1ccccc1 (centres undefined)
inactive: Potency [1] | Potency [2] | Potency [3] | Potency [4] | Potency [5] | Potency [6] | Potency [8] | Potency [7]

COC(=O)C1(C)CCC(=O)C2(C)c3c(O)cc(C(C)C)cc3C(O)C(OC(C)=O)C12 (centres undefined)
inactive: Potency [1] | Potency [2] | Potency [3] | Potency [4] | Potency [5] | Potency [6] | Potency [8] | Potency [7]

COc1ccccc1CN[C@H]1C2CCN(CC2)[C@H]1C(c1ccccc1)c1ccccc1
inactive: Potency [1] | Potency [3] | Potency [4] | Potency [5] | Potency [6] | Potency [8]

CCc1[nH]c2ccc(OC)cc2c1CCN(C)C
inactive: Potency [1] | Potency [2] | Potency [3] | Potency [4] | Potency [5] | Potency [6] | Potency [8] | Potency [7]

C/C=C(\C)C(=O)OC1CC2C(CC=C3CC(OC4CC(OC)C(OC5CC(OC)C(OC6OC(C)C(OC7OC(CO)C(O)C(O)C7O)C(OC)C6O)C(C)O5)C(C)O4)CCC32C)C2(O)CCC(C(C)=O)C12C (centres undefined)
inactive: activity change, negative = cytotoxicity [1] 3.18% [at 11.6 µM] | activity change, negative = cytotoxicity [3] 19.1% [at 11.6 µM] | activity change, negative = cytotoxicity [4] 3.55% [at 11.6 µM] | activity change, negative = cytotoxicity [5] -1.26% [at 11.6 µM] | activity change, negative = cytotoxicity [6] 2.23% [at 11.6 µM] | activity change, negative = cytotoxicity [8] 1.45% [at 11.6 µM] | activity change, negative = cytotoxicity [7] 8.31% [at 11.6 µM]
